Screening data (PubChem)
A selection: hits, their analogues and other compounds. The true share with any hit is near 2%.
NPR2 activator: GC-B (human) receptor activation | activation, % at 10 µM | actives 0.11% (n = 370,000) | HEK293-GC-B cells, CNP EC30, cGMP TR-FRET; 0% at EC30 CNP, 100% saturating CNP | AID 1920062;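 active = activation at 10 µM reaching about 35% in either raw or pattern-adjusted values, limit read from the data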
FAS TE block: inhibitors of human fatty acid synthase thioesterase domain; actives 0.67% (n = 360,000); P49327; inhibition, % at 15 µM; recombinant FAS-TE, OMFH fluorogenic substrate, fluorescence endpoint; AID 602261;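 active = compounds whose normalised, plate-corrected inhibition of enzyme fluorescence in the single-dose primary screen is 50% or more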;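 also: 0% = DMSO with enzyme and 100% = substrate without enzyme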
ADAM10 inh: inhibitors of human ADAM10 | O14672 | recombinant ADAM10, EDANS/DABCYL FRET peptide cleavage, 3 h | inhibition, % at 7 µM | actives 0.62% (n = 370,000) | AID 720582;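 active = inhibition above a per-campaign cutoff equal to the mean of compounds falling between control-based bounds plus 3 SD, cut at about 20% in these data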;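 also: 0% = DMSO wells while the 100% control is not disclosed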
Target sequence (O14672 214-748 limits assumed): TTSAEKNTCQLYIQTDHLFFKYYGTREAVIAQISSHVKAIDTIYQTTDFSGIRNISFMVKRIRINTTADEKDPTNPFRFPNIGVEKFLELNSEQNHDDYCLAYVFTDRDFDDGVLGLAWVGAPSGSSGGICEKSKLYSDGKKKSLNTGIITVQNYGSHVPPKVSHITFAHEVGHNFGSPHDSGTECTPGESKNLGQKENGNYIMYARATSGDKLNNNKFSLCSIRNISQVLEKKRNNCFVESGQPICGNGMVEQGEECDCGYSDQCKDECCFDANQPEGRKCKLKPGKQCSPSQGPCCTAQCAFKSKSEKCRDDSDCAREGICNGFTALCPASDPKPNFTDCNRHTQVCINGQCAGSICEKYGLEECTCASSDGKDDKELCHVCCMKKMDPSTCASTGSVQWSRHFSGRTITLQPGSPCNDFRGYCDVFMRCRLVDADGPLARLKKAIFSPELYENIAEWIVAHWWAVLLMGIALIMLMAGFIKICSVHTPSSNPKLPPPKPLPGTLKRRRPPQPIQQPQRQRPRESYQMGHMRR
NPR1 activator: GC-A (human) enzyme activation; P16066; HEK293 GC-A cells, cGMP TR-FRET, EC30 ANP; 0% at EC30 ANP, 100% saturating ANP; activation, % at 10 µM; actives 0.14% (n = 370,000); in the data active = activation above about 40%
ADAM17 inh: inhibitors of human ADAM17; P78536; recombinant ADAM17, EDANS/DABCYL FRET peptide cleavage; inhibition, % at 6.95 µM; actives 0.83% (n = 370,000);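 active = inhibition above the mean of compounds lying between control limits plus 3 SD, set per campaign, cut at about 8.5% in these data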;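 also: 0% = DMSO-only wells as the low control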
ADAM10 confirm: confirmation of inhibitors of human ADAM10. shares compounds with ADAM10 inh. actives 1% (n = 2,100). inhibition, % at 6.95 µM. ADAM10 QFRET peptide cleavage, EDANS fluorescence;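 active = inhibition above about 20% chosen separately for each screening run, limit read from the data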;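 also: 0% = DMSO wells and 100% = marimastat wells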
ADAM17 ctr: inhibits human ADAM17 in ADAM10 exosite counter-screen; shares compounds with ADAM10 inh; ADAM17 QFRET peptide cleavage, EDANS fluorescence; inhibition, % at 6.95 µM; actives 0.5% (n = 2,100);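 active = mean triplicate inhibition above the solvent-only control wells' mean plus 3 SD, cut at about 12% in these data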;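 also: 0% = DMSO wells and 100% = marimastat wells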
The depositor's hits bear a star; x = not tested or not shown.

SMILES | NPR2 activator | FAS TE block | ADAM10 inh | NPR1 activator | ADAM17 inh | ADAM10 confirm | ADAM17 ctr
O=C1N[C@@H](Cc2c[nH]c3ccccc23)COC(=O)[C@H](Cc2ccc(F)cc2)C/C=C\C[C@@H]1CC(=O)N(CCO)Cc1ccccc1 | -1 | 10 | 10 | -13 | 4 | x | x
COc1ccccc1CCC(=O)N(C)CC(=O)Nc1ccc(Cl)c(C(F)(F)F)c1 | -4 | 26 | 22* | -4 | 5 | 2 | 1
O=C(NO)c1ccc(C(=O)N(C2CCCCC2)C2CCCCC2)cc1 | 5 | -20 | 30* | 3 | 4 | 22* | 2
CC(=O)N(c1ccccc1)c1nc(/C=C/C(=O)O)cs1 | 1 | -6 | 3 | -5 | 3 | x | x
C=CCC[C@@H](Cc1ccc(F)cc1)C(=O)OC[C@@H]1CCCN1C(=O)[C@@H](CC=C)CC(=O)N(CCO)Cc1ccccc1 | -15 | 36 | 21* | -11 | 4 | 1 | 1
CCN(CC)c1ccc(NC(=O)CSc2nc3ccccc3c(=O)n2-c2ccc(C)cc2)cc1 | 7 | x | 38* | -1 | 5 | 13 | 6
Nc1nc(Cl)cc(N2CCC(c3cc(-c4ccc(Cl)cc4)n[nH]3)CC2)n1 | -15 | 29 | 32* | 35 | 6 | 5 | 2
CC(C)(C)CCNc1nc(-c2ccccn2)nnc1-c1ccccc1 | 4 | x | -3 | 1 | -3 | x | x
O=C(c1ccc([N+](=O)[O-])cc1[N+](=O)[O-])N1CCc2ccccc21 | 4 | 4 | -1 | 0 | 0 | x | x
Cn1cccc1/C=N/NC(=O)c1cc2ccccc2cc1O | -9 | 0 | 23* | 1 | 1 | 8 | 5
O=C(Nc1ccc2c(c1)OCO2)OC1CCC12CCC(c1ccccc1)CC2 (centres undefined) | -8 | x | 4 | -3 | 2 | x | x
O=[N+]([O-])c1ccc(N/N=C/c2cccc(O)c2O)c(S(=O)(=O)N2CCOCC2)c1 | 1 | 35 | 30* | -2 | 8 | 7 | 3
OC(c1ccc(F)cc1)c1nc(-c2ccc(F)c(Cl)c2)cs1 (centres undefined) | -6 | 38 | 20* | 1 | 8 | 7 | 2
CCN(c1ccccc1)S(=O)(=O)c1cc(C(=O)Nc2ccccc2Cl)ccc1F | 2 | 24 | 6 | -5 | 4 | x | x
CCOC(=O)C(Cc1ccnc2ccccc12)=NO | 1 | -18 | 20* | -3 | 1 | -1 | -1
Cc1ccc(Cc2c(-c3ccc(Cl)cc3)nc3ccc(Cl)cn23)cc1 | 26 | 21 | -23 | 28 | -4 | x | x
Cc1cccc(OCc2nnc(SCC(=O)N3CCCCC3)o2)c1 | 1 | -3 | -8 | 3 | 1 | x | x
C[C@@H]1CN([C@@H](C)CO)C(=O)c2ccccc2-c2ccccc2CO[C@@H]1CN(C)Cc1ccc(Cl)c(Cl)c1 | -2 | x | 22* | 0 | 8 | 8 | 3
Clc1ccccc1CSc1nncn1NC/C=C/c1ccccc1 | 1 | 16 | 20* | 0 | 8 | 0 | 0
Cc1occc1-c1nnc(SCC(=O)N2CCN(c3ncccn3)CC2)n1-c1ccccc1 | -2 | x | -21 | -3 | -3 | x | x
COc1ccc(CNC2CCC23CCC(C)CC3)cc1OC (centres undefined) | -6 | x | -1 | -7 | 0 | x | x
Cc1ccc(CNC(=O)c2cccc3c2C(=O)c2ccc(N4CCCCC4)cc2S3(=O)=O)cc1 | 6 | -119 | 21* | 4 | 5 | 7 | 0
CCCCOCCCNC(=O)C[C@H]1C[C@@]2(C(=O)OC)C(=C[C@H](C(C)C)O[C@@H]2C2CC2)N(Cc2ccc3c(c2)OCO3)C1=O | -2 | x | 10 | -2 | 3 | x | x
COc1ccccc1NS(=O)(=O)c1cccc(NC(=O)Nc2ccc(Cl)cc2)c1 | -8 | 33 | 56* | -14 | 26* | 12 | 3
Cc1ccc(Cn2cc(CN3[C@H](c4ccccc4)COc4cc(Br)ccc4S3(=O)=O)nn2)cc1 | 3 | x | 21* | -1 | 8 | 6 | 2
SMILES | NPR2 activator | FAS TE block | ADAM10 inh | NPR1 activator | ADAM17 inh | ADAM10 confirm | ADAM17 ctr
O=C(NCc1ccc(F)cc1)c1ccc(S(=O)(=O)Nc2cccc(C(F)(F)F)c2)cc1 | 1 | 23 | 27* | -3 | 8 | -1 | 0
COc1cccc(N=NC2C(=O)N(C(N)=S)N=C2C)c1 (centres undefined) | 1 | -6 | 21* | 0 | -6 | -1 | 0
O=C(CCc1nc(-c2ccc(Cl)cc2)no1)NC1CCCCC1 | 0 | -3 | -4 | 2 | -2 | x | x
CCOc1ccccc1C(=O)N[C@H](C(=O)Nc1cc(S(=O)(=O)N(C)C)ccc1OC)C(C)C | -6 | 8 | 0 | 4 | -6 | x | x
CC(C)(C)C1=CC(CC(N)=O)(C(C)(C)C)OC1=O (centres undefined) | 9 | x | -1 | 4 | -1 | x | x
CCN(C[C@@H]1[C@@H](c2ccccc2)[C@H](CO)N1S(C)(=O)=O)C(=O)C1CCC1 | 8 | x | -4 | -3 | -2 | x | x
CCCCS(=O)(=O)N1C2=NC(C(=O)OC)=C(C(=O)OC)[C@@H]3N(C)c4ccc(OC)cc4[C@]23C[C@H]1C(=O)OC | x | 4 | x | x | x | x | x
CSc1ccc(Cn2c(C)c(C(=O)NCc3ccc(Cl)c(Cl)c3)sc2=O)cc1 | -3 | 37 | 21* | -8 | 8 | 10 | 4
O=C(NCc1ccc(OC(F)(F)F)cc1)c1cc(-c2ccccc2)nn1CC1CC(c2cccnc2)=NO1 (centres undefined) | 2 | 4 | 20* | -1 | 6 | 0 | 1
CN(CCO)C1CN(Cc2cn(Cc3ccccc3C(F)(F)F)nn2)S(=O)(=O)C1 (centres undefined) | 6 | x | -15 | 3 | -9 | x | x
O=C(Nc1cccnc1)c1ccc(N2CCOCC2)c([N+](=O)[O-])c1 | 1 | -2 | 11 | -2 | 2 | x | x
Cc1scc(C(=O)NNC(=S)NC(C)c2ccccc2)c1C (centres undefined) | -3 | -8 | 27* | -1 | 5 | 0 | 0
CC(O)(c1cccc(F)c1)c1nc(/C=C/c2ccccc2)cs1 (centres undefined) | 1 | 24 | 22* | 2 | 6 | 10 | 3
CCOC(=O)C1=C(Nc2ccc(Br)cc2)C(=O)N(CC)C1 | -2 | x | -2 | -2 | -2 | x | x
O=S(=O)(Nc1ccc2c(c1)OCCO2)c1ccc(Br)s1 | 5 | 0 | 21* | 1 | 3 | 2 | 0
CCOc1ccc(NC(=O)CN2CCN(c3ccccc3C)CC2)cc1S(=O)(=O)N1CCCC1 | 3 | 27 | -4 | 1 | -3 | x | x
CC(=O)Nc1ccc(NC(=O)c2nc(S(=O)(=O)Cc3cccc(C)c3)ncc2Cl)cc1 | 11 | 27 | 2 | 14 | -1 | x | x
